Measured values from publication PMC7862700, “An all-to-all approach to the identification of sequence-specific readers for epigenetic DNA modifications on cytosine”.

Columns and labels:
Test in all cases: DAPPL (digital affinity profiling via proximity ligation, sequencing); 10 mM Tris-HCl pH 7.5, 50 mM NaCl, 1 mM DTT, 4% glycerol, room temperature, 30 min; GST-TFs on glutathione beads, 16-mer random dsDNA library, 0.1% formaldehyde crosslink after washing; high values mean tight binding
Conditions in all cases: protein: recombinant; tags: N-terminal GST; dsDNA, one strand shown
FLI1 = molecular target: T1, FLI1 (Homo sapiens, UniProt Q01543 1-452)
T1 sequence: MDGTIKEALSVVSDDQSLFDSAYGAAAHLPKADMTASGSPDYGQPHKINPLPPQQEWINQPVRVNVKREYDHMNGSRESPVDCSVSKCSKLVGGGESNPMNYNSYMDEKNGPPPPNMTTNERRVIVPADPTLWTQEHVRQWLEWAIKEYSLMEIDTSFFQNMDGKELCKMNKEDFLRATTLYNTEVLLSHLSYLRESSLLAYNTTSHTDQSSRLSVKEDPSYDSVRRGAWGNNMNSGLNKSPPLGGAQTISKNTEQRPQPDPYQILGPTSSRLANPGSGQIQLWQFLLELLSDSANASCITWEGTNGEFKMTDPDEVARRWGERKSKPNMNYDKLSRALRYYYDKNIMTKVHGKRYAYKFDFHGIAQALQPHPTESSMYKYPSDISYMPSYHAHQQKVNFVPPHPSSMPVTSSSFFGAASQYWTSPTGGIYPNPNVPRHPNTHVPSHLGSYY
Method in brief: (§1)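 Beads coated with glutathione captured GST-fused human transcription factors that had been expressed in yeast, and the factors were then given DNA barcodes and pooled with a tag-only sample. The pools were incubated with 200 nmole of a random double-stranded 16-mer DNA library in Tris/NaCl/DTT/glycerol buffer for 30 min at room temperature, washed, crosslinked with 0.1% formaldehyde and proximity-ligated with BsaI/T4 ligase at 37 °C for 1 h. PCR amplification and Illumina NextSeq500 sequencing came last. Binding signal is each hexamer's read frequency for a factor divided by its frequency for the tag-only sample.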

ELK1 = molecular target: T2, ELK1 (Homo sapiens, UniProt P19419 1-428)
T2 sequence: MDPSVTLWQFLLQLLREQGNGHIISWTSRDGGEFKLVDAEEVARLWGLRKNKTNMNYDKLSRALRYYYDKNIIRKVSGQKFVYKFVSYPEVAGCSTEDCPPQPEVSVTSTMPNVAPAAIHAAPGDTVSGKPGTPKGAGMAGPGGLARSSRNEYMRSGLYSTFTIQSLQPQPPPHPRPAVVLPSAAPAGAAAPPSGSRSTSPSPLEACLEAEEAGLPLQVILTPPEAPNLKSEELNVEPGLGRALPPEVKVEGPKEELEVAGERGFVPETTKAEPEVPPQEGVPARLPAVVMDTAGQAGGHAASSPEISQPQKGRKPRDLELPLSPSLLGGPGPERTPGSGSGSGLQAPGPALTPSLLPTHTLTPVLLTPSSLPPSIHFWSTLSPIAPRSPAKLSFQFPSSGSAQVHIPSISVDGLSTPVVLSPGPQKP
Method in brief: as §1

GABPA = molecular target: T3, GABPA (Homo sapiens, UniProt Q06546 1-454)
T3 sequence: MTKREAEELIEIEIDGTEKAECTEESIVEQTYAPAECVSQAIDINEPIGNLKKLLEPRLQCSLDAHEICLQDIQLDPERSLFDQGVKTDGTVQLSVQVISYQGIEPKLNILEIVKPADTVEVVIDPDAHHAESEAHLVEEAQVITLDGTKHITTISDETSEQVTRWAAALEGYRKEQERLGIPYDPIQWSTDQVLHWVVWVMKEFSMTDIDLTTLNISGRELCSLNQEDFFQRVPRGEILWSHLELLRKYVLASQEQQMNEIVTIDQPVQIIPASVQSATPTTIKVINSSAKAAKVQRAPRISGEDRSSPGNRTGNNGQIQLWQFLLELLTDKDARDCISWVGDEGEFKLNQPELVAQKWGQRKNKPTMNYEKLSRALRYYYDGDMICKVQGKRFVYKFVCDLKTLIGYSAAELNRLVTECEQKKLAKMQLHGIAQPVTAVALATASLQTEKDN
Method in brief: as §1

ERG = molecular target: T4, ERG (Homo sapiens, UniProt P11308 1-479)
T4 sequence: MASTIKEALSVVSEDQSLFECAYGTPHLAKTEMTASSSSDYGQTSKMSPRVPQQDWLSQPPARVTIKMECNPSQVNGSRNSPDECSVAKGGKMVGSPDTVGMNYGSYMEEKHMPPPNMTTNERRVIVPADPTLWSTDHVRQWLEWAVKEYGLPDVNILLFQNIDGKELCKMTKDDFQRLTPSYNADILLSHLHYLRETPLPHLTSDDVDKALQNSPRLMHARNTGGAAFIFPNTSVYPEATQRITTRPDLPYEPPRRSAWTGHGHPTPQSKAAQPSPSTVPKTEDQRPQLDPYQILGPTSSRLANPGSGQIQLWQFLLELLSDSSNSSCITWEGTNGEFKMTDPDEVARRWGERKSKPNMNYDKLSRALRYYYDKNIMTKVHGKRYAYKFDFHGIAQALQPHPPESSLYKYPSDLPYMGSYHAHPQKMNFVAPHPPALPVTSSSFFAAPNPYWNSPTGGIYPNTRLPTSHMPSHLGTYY
Method in brief: as §1

ELF1 = ELF1 (Homo sapiens, UniProt P32519 1-619)
Sequence of ELF1 (P32519 whole entry): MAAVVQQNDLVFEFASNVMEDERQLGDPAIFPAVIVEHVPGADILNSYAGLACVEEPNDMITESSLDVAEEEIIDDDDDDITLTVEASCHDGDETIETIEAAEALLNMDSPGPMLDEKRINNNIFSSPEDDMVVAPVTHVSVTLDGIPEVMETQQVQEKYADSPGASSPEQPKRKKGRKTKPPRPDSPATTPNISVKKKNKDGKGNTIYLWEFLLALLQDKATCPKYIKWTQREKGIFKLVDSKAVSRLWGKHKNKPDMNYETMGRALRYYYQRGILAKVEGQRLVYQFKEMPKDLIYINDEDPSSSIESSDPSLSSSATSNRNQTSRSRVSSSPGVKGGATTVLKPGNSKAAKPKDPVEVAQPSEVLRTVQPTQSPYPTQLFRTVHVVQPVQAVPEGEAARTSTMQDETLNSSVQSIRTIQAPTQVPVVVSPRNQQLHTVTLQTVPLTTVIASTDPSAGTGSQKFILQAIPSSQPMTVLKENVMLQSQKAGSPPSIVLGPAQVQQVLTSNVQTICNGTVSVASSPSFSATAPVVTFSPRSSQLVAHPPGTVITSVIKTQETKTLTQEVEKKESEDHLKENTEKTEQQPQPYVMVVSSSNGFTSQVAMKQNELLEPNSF
Method in brief: as §1

EHF = molecular target: T5, EHF (Homo sapiens, UniProt Q9NZC4 1-300)
T5 sequence: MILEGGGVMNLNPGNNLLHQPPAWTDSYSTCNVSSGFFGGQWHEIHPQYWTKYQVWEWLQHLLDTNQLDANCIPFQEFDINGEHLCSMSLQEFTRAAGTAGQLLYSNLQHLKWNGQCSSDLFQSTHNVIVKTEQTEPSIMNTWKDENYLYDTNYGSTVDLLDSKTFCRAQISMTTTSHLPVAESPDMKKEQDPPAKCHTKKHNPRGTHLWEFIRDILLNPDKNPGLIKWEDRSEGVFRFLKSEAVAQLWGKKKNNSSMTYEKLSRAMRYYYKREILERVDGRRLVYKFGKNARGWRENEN
Method in brief: as §1

SPI1 = SPI1 (Homo sapiens, UniProt P17947 1-270)
Method in brief: as §1

SPIB = SPIB (Homo sapiens, UniProt Q01892 1-262)
Sequence of SPIB (Q01892 whole entry): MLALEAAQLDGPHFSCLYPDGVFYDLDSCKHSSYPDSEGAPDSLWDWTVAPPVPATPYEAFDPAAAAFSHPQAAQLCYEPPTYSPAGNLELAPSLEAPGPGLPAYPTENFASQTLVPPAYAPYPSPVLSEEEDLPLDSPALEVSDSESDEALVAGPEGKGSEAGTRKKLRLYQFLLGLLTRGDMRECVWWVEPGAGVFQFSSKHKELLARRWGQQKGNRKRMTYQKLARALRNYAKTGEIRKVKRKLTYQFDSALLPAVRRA
Method in brief: as §1

ELK3 = molecular target: T6, ELK3 (Homo sapiens, UniProt P41970 1-407)
T6 sequence: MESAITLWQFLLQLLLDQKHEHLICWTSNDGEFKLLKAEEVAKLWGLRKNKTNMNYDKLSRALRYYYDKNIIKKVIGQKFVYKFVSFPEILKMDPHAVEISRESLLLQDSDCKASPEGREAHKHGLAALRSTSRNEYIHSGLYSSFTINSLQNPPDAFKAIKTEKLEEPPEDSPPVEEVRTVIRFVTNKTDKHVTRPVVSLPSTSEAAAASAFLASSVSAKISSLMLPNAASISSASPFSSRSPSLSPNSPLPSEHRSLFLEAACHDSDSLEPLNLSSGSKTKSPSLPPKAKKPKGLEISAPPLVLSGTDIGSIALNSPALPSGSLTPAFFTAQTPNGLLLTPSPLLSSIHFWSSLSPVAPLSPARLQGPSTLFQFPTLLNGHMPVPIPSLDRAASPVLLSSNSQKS
Method in brief: as §1

FEV = molecular target: T7, FEV (Homo sapiens, UniProt Q99581 1-238)
T7 sequence: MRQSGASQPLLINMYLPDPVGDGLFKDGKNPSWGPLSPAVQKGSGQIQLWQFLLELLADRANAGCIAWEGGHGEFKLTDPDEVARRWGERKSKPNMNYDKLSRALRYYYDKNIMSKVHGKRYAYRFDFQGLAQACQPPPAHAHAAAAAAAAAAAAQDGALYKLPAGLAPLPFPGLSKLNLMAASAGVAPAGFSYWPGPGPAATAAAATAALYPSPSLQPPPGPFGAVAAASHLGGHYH
Method in brief: as §1

ETV5 = ETV5 (Homo sapiens, UniProt P41161 1-510)
Sequence of ETV5 (P41161 whole entry): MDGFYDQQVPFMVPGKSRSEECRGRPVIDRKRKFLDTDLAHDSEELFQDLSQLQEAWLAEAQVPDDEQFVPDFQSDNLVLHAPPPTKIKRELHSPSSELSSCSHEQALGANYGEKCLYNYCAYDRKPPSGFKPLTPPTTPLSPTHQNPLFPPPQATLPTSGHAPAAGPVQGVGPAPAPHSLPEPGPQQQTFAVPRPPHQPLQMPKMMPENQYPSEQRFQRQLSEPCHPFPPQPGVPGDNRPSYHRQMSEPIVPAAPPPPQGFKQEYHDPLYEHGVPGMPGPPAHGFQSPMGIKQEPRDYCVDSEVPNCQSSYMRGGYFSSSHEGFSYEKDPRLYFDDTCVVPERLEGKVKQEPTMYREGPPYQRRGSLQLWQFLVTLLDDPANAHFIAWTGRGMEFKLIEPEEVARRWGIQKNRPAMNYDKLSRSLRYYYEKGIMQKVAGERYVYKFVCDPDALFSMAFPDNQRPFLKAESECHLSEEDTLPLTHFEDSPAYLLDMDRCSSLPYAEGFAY
Method in brief: as §1

SPIC = molecular target: T8, SPIC (Homo sapiens, UniProt Q8N5J4 1-248)
T8 sequence: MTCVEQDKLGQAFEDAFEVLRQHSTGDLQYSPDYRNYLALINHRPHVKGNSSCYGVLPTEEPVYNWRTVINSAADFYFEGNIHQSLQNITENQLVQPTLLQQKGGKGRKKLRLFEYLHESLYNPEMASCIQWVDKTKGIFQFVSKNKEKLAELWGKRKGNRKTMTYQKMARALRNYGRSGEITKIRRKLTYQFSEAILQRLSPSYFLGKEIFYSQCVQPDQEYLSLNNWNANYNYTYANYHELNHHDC
Method in brief: as §1

ELF4 = ELF4 (Homo sapiens, UniProt Q99607 1-663)
Sequence of ELF4 (Q99607 whole entry): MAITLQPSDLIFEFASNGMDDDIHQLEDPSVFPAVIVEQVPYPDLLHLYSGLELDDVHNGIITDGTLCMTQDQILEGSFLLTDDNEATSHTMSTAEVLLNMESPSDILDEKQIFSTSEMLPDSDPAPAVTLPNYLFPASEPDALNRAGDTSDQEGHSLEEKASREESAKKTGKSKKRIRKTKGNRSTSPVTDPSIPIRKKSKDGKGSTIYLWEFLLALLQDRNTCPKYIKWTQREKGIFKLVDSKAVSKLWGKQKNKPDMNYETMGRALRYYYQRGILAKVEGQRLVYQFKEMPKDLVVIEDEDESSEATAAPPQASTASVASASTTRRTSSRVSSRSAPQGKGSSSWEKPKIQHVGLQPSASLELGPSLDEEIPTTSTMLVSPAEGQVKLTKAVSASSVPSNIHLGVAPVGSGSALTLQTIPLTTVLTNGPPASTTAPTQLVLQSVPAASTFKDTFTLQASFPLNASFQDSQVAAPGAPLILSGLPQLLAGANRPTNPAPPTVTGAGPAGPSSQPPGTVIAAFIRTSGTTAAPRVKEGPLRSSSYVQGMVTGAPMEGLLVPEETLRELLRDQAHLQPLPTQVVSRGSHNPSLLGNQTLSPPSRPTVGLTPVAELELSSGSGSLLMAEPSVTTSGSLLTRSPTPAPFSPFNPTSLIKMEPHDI
Method in brief: as §1

ELK4 = molecular target: T9, ELK4 (Homo sapiens, UniProt P28324-2 1-405)
T9 sequence: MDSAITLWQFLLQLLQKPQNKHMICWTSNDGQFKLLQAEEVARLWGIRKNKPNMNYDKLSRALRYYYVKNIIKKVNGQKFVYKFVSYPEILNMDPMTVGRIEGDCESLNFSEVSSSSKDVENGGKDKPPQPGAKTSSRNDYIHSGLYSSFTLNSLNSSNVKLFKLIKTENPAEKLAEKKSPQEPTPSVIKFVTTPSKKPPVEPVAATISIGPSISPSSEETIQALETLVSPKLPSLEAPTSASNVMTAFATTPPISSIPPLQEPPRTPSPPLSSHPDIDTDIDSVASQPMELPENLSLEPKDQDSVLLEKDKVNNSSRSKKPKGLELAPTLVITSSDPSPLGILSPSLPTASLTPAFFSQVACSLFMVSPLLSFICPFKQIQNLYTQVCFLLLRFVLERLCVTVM
Method in brief: as §1

ETV2 = molecular target: T10, ETV2 (Homo sapiens, UniProt O00321 1-342)
T10 sequence: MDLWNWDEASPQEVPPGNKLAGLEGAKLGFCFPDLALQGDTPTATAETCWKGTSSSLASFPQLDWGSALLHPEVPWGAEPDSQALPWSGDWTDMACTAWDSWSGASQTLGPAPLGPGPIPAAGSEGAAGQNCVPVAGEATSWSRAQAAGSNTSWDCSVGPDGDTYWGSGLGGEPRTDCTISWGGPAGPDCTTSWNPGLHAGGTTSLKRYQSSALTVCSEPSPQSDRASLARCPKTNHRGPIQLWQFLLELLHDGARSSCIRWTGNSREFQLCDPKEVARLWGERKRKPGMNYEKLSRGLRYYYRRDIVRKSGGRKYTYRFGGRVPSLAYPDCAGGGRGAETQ
Method in brief: as §1

ELF3 = molecular target: T11, ELF3 (Homo sapiens, UniProt P78545 1-371)
T11 sequence: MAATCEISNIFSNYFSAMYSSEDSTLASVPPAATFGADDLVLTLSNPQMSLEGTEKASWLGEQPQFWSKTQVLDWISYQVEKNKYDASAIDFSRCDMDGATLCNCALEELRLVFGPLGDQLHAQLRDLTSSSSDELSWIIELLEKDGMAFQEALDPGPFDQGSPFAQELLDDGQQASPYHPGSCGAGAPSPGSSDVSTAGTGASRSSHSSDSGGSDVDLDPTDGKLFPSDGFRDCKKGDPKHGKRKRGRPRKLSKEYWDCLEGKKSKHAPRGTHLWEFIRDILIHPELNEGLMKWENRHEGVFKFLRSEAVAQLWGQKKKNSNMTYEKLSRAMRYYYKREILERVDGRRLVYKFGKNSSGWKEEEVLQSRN
Method in brief: as §1

ETV1 = ETV1 (Homo sapiens, UniProt P50549 1-477)
Sequence of ETV1 (P50549 whole entry): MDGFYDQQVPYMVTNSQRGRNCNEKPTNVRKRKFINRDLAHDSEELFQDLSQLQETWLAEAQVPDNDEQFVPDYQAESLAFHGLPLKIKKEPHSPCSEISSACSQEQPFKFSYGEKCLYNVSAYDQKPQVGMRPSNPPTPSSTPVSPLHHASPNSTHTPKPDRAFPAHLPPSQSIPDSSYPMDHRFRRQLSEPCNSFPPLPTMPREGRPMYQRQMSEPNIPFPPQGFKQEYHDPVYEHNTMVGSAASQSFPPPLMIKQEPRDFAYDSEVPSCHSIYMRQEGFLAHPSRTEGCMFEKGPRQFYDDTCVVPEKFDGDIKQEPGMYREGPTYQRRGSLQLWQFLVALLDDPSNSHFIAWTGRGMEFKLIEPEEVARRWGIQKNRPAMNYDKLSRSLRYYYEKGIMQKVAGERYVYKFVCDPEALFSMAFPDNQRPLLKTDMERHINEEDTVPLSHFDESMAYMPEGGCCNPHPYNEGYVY
Method in brief: as §1

Sequence | binding signal (FLI1) | binding signal (ELK1) | binding signal (GABPA) | binding signal (ERG) | binding signal (ELF1) | binding signal (EHF) | binding signal (SPI1) | binding signal (SPIB) | binding signal (ELK3) | binding signal (FEV) | binding signal (ETV5) | binding signal (SPIC) | binding signal (ELF4) | binding signal (ELK4) | binding signal (ETV2) | binding signal (ELF3) | binding signal (ETV1)
ACACAT | 1.34 fold enrichment (6-mer frequency, TF over GST control) | 1.25 fold enrichment (6-mer frequency, TF over GST control) | 1.17 fold enrichment (6-mer frequency, TF over GST control) | 1.31 fold enrichment (6-mer frequency, TF over GST control) | 1.25 fold enrichment (6-mer frequency, TF over GST control) | 1.35 fold enrichment (6-mer frequency, TF over GST control) | 1.21 fold enrichment (6-mer frequency, TF over GST control) | 1.21 fold enrichment (6-mer frequency, TF over GST control) | 1.32 fold enrichment (6-mer frequency, TF over GST control) | 1.29 fold enrichment (6-mer frequency, TF over GST control) | 1.19 fold enrichment (6-mer frequency, TF over GST control) | 1.17 fold enrichment (6-mer frequency, TF over GST control) | 1.23 fold enrichment (6-mer frequency, TF over GST control) | 1.33 fold enrichment (6-mer frequency, TF over GST control) | 1.35 fold enrichment (6-mer frequency, TF over GST control) | 1.28 fold enrichment (6-mer frequency, TF over GST control) | 1.23 fold enrichment (6-mer frequency, TF over GST control)
CCGGGT | 1.2 fold enrichment (6-mer frequency, TF over GST control) | 1.06 fold enrichment (6-mer frequency, TF over GST control) | 1.01 fold enrichment (6-mer frequency, TF over GST control) | 1.12 fold enrichment (6-mer frequency, TF over GST control) | 1.13 fold enrichment (6-mer frequency, TF over GST control) | 1.17 fold enrichment (6-mer frequency, TF over GST control) | 1.01 fold enrichment (6-mer frequency, TF over GST control) | 1.16 fold enrichment (6-mer frequency, TF over GST control) |  | 1.02 fold enrichment (6-mer frequency, TF over GST control) | 1.26 fold enrichment (6-mer frequency, TF over GST control) | 1.19 fold enrichment (6-mer frequency, TF over GST control) | 1.15 fold enrichment (6-mer frequency, TF over GST control) | 1.09 fold enrichment (6-mer frequency, TF over GST control) | 1.15 fold enrichment (6-mer frequency, TF over GST control) | 1.12 fold enrichment (6-mer frequency, TF over GST control) | 1.17 fold enrichment (6-mer frequency, TF over GST control)
GGAAAC | 1.2 fold enrichment (6-mer frequency, TF over GST control) | 1.35 fold enrichment (6-mer frequency, TF over GST control) | 1.25 fold enrichment (6-mer frequency, TF over GST control) | 1.57 fold enrichment (6-mer frequency, TF over GST control) | 1.22 fold enrichment (6-mer frequency, TF over GST control) | 1.47 fold enrichment (6-mer frequency, TF over GST control) | 1.25 fold enrichment (6-mer frequency, TF over GST control) | 1.39 fold enrichment (6-mer frequency, TF over GST control) | 1.43 fold enrichment (6-mer frequency, TF over GST control) | 1.67 fold enrichment (6-mer frequency, TF over GST control) | 1.43 fold enrichment (6-mer frequency, TF over GST control) | 1.26 fold enrichment (6-mer frequency, TF over GST control) | 1.2 fold enrichment (6-mer frequency, TF over GST control) | 1.01 fold enrichment (6-mer frequency, TF over GST control) | 1.35 fold enrichment (6-mer frequency, TF over GST control) | 1.42 fold enrichment (6-mer frequency, TF over GST control) | 1.35 fold enrichment (6-mer frequency, TF over GST control)
